Results taken from PubChem BioAssay AID1879 (The Scripps Research Institute Molecular Screening Center, 2009).
The other results are listed elsewhere or left out. Unmarked numbers belong to inactive results. Calls of active or inactive are those of the source. No stated cut-off is given here; in the data, active means inhibition above about 13%; inactive means the rest.

Tested on: SARS coronavirus 3C-like protease (3CLpro)
Experiment: confirmation of SARS coronavirus 3C-like protease inhibitors, retest, confirmation, biochemical (AID 1879)
Conditions: QFRET protease activity assay, at 6 µM, stronger effect = higher value

Row | SMILES | inhibition
1 | O=C(NCc1ccccc1)c1ccc(S(=O)(=O)Nc2cccc(C(F)(F)F)c2)cc1 | 7.75%
2 | COC(=O)c1cc(NC(=O)Cc2ccccc2[N+](=O)[O-])ccc1Cl | 15% (active)
3 | O=C(O)c1ccc(NC(=O)c2cn(-c3ccccc3)nc2-c2ccc(Cl)cc2)cc1 | 6.65%
4 | COc1ccccc1N(C(=O)Cn1nnc2ccccc21)C(C(=O)NCc1ccco1)c1ccc(C)o1 (centres undefined) | 26.2% (active)
